Assay [1] in a line: optical density shifts of acrAB sulA E. coli – strain DRC41, OD650, 48 h, E. coli filamentation inducer project, primary screen (AID 1152).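 Note: E. coli MC1000 strain DRC41 lacking acrAB efflux pump and sulA.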 Conditions: higher = more signal, called active from +8 up or from −8 down.
Assay [2] in a line: probe aLefty1 binding on compound microarray – biochemical, small-molecule microarray, 635/667 nm fluorescence, primary screen (AID 1153).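 Note: score merges spot fluorescence with signal-to-noise ratio from the scanned slide images.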 Conditions: higher = more signal.
Assay [3] is described as follows: plasmodial surface anion channel blockers, osmotic lysis – cell-based, P. falciparum Indochina, OD700, 1 h, primary screen (AID 1154). Conditions: P. falciparum Indochina infected RBC osmotic lysis, higher = more signal, called active from +8 up or from −8 down.
The nature of assay [4]: plasmodial surface anion channel blockers, osmotic lysis – cell-based, P. falciparum Indochina, OD700, 2 h, primary screen (AID 1155).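 Note: lysis reports solute entry through the parasite surface anion channel PSAC.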 Conditions: P. falciparum Indochina infected erythrocytes, higher = more signal, called active from +8 up or from −8 down.
Assay [5] can be described thus: changes in parasitized red cell lysis, either direction – P. falciparum Indochina, OD700, 3 h, PSAC antagonist project, primary screen (AID 1156). The conditions noted are these: P. falciparum-infected erythrocytes, osmotic lysis, higher = more signal, called active from +8 up or from −8 down.
Assay [6] in a line: plasmodial surface anion channel blockers, osmotic lysis – cell-based, P. falciparum Indochina, OD700, 18 h, primary screen (AID 1157). The conditions noted are these: P. falciparum Indochina infected erythrocytes, osmotic lysis OD700, 18 h; higher = more signal, called active from +8 up or from −8 down.
Assay [7] is described as follows: S6 kinase pathway phospho-S6 level changes – cell-based, A549, cytoblot, luminescence, serum-stimulated, primary screen (AID 1158).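 Note: serum-stimulated A549 lung adenocarcinoma cells; signal is phosphorylated S6 detected by cytoblot immunostaining with HRP secondary.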 Conditions: 5 h, higher = more signal.
In assay [8] the target is NADPH oxidase 2 (Homo sapiens) (UniProt P04839). Description: compounds shifting NOX2 Amplex Red fluorescence – cell-based, HEK293-NOX2, PMA-stimulated, NOX inhibitor project, primary screen (AID 1159). Note: test concentration not given here. Conditions: 45 min, higher = more signal, called active from +8 up or from −8 down.
NADPH oxidase 2 (Homo sapiens), sequence (P04839 whole entry, looked up): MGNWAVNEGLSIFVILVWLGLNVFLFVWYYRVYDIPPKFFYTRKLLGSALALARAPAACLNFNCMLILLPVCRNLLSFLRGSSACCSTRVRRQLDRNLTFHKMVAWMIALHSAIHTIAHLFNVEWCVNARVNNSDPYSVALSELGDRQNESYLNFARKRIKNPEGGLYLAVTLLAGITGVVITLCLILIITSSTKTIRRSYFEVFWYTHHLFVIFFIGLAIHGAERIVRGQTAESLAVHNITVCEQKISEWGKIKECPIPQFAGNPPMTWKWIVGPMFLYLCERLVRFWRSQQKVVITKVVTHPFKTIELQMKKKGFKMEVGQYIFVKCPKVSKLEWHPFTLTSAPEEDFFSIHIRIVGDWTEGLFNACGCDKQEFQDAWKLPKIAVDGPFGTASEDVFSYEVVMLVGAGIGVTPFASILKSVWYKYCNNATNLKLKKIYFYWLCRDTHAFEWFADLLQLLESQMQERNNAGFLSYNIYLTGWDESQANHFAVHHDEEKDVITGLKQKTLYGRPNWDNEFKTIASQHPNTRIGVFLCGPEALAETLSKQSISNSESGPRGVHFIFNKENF
The target in assay [9] is NADPH oxidase 4 (Homo sapiens) (UniProt Q9NPH5). In words: compounds shifting NOX4 Amplex Red fluorescence – cell-based, HEK293-NOX4, tetracycline-induced, NOX inhibitor project, primary screen (AID 1160). Conditions: HEK293-NOX4, Amplex Red H2O2 fluorescence, 45 min; higher = more signal, called active from +8 up or from −8 down.
NADPH oxidase 4 (Homo sapiens), sequence (Q9NPH5 whole entry, looked up): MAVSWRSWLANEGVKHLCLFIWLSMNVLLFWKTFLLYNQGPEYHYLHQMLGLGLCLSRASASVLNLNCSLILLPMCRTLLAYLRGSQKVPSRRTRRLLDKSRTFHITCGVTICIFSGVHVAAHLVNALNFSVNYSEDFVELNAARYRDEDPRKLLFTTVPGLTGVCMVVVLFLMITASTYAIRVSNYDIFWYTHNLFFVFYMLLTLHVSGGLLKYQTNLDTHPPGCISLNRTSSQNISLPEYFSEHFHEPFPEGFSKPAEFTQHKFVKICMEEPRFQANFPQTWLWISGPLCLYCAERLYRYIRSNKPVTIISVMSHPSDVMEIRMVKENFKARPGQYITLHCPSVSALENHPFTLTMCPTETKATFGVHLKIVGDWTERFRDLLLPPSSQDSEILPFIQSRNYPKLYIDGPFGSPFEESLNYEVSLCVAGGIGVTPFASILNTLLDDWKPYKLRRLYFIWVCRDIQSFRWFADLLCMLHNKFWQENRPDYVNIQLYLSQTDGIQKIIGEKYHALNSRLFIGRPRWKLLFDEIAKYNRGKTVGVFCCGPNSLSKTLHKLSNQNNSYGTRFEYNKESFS
Assay [10] concerns the target NADPH oxidase 5 (Homo sapiens) (UniProt Q96PH1). In words: compounds shifting NOX5 Amplex Red fluorescence – cell-based, HEK293-NOX5, NOX inhibitor project, primary screen (AID 1161). The conditions noted are these: HEK293-NOX5, ionomycin, 45 min, higher = more signal.

Calls of active or inactive are those of the source.

NADPH oxidase 5 (Homo sapiens), sequence (Q96PH1 whole entry, looked up): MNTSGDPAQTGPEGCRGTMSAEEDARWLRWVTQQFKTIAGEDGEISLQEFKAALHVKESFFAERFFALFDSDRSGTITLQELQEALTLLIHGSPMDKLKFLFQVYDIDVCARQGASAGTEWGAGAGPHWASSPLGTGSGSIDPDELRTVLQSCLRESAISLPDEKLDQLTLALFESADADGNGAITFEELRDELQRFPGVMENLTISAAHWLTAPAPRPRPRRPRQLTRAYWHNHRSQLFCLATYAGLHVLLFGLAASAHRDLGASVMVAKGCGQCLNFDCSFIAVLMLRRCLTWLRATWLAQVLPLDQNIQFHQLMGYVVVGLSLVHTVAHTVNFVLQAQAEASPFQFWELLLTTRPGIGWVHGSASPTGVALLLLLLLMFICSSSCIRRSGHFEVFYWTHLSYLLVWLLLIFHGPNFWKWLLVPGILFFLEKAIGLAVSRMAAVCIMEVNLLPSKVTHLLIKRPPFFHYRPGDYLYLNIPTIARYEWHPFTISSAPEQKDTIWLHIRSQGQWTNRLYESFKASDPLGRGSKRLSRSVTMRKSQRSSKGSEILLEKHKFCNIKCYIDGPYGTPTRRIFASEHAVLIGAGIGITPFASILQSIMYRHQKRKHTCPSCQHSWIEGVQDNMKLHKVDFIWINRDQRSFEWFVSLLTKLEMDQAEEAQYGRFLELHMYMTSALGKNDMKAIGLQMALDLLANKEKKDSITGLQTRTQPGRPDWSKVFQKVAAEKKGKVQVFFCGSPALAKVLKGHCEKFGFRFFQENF

As to `O=C1O[C@@H](c2ccccc2)[C@@H](c2ccccc2)N2[C@@H](c3ccc(O)cc3)[C@]3(C(=O)Nc4ccc(C#CC5=CCCCC5)cc43)[C@@H](C(=O)NC[C@H](O)c3ccccc3)[C@H]12`, the z-score in assay [1] is 1.22 (inactive); in assay [3], 0.622 (inactive); in assay [4], 0.347 (inactive); in [5] it was -0.853 (inactive); in assay [6], 0.933 (inactive); in [7], 0.0825. The z-score is 1.22 (inactive) in assay [8], 0.53 (inactive) in [9] and 0.909 in assay [10]. Moreover, the composite z-score in assay [2] is 0.15.

Take `CCCCC(O)C1C=CC2C(=O)N(c3ccccc3)C(=O)C2N1Nc1ccc(C(C)C)cc1` (stereo not given): the z-score was -0.759 (inactive) in [1]; 2.81 (inactive) in assay [3]; 1.44 (inactive) in assay [4]; 0.39 (inactive) in assay [5]; 1.39 (inactive) in assay [6]; -0.843 in assay [7]. Also, the z-score was -1.5 (inactive) in [8], -3.21 (inactive) in assay [9] and -1.92 in assay [10]. The composite z-score in assay [2] is 0.484.

Turning to `O=C(NCC(F)(F)F)[C@@H]1c2ccccc2C(=O)N(Cc2cc(F)cc(C(F)(F)F)c2)[C@H]1c1ccc(CO)cc1`, the z-score in [1] is 0.319 (inactive); in [3] it was 1.71 (inactive); in assay [4], -0.0966 (inactive); in [5], 1.24 (inactive); in assay [6], 0.449 (inactive); in assay [7], 0.286. The z-score in assay [8] is 0.898 (inactive); in assay [9] it was -1.68 (inactive); in [10], -1.17. This compound displayed a composite z-score in assay [2] of 0.0494.

With `[N-]=[N+]=Nc1ccccc1C[C@]1(C(N)=O)N=C(c2ccc(OCCCO)cc2)O[C@H]1c1ccccc1N=[N+]=[N-]`, the z-score in assay [1] was -0.254 (inactive); in [3] it was 28.5 (active); in assay [4] it was 23.5 (active); in assay [5], 1.87 (inactive); in assay [6], 1.16 (inactive); in assay [7], 1.14. Moreover, the results for the z-score in assay [8], in [9] and in assay [10] were -4.36 (inactive), -2.16 (inactive) and -2.52, respectively. In addition, the composite z-score in [2] was determined as 0.237.

Regarding `COc1ccc([Si](C)(C)[C@@H]2[C@@H](CC(=O)N3Cc4ccccc4C[C@H]3CO)O[C@]3(C(=O)N(C)c4ccccc43)[C@H]2C)cc1`, the z-score in [1] was -0.883 (inactive); in assay [3] it was 11.8 (active); in assay [4] it was 2.87 (inactive); in [5] it was 0.368 (inactive); in assay [6], 1.21 (inactive); in assay [7], 0.884. For the same compound, the z-score in [8] is -0.11 (inactive); in assay [9], 0.00429 (inactive); in [10], -1.7. Further, in assay [2], the composite z-score is 0.503.

For the compound `C=C(/C(=C/C[C@@H](OC(C)=O)c1cccc(OCCO)c1)c1cc(C(=O)OC)ccc1OC)C(C)C`, the z-score in assay [1] is 0.546 (inactive); in assay [3], 9.43 (active); in assay [4], 1.6 (inactive); in [5], 2.19 (inactive); in assay [6], 0.75 (inactive); in assay [7], 0.547. In addition, the z-score in assay [8] was -2.08 (inactive); in [9], -1.07 (inactive); in assay [10], -2.17. Also, the composite z-score in [2] turned out to be 0.0962.

Regarding `O=C(NCC(F)(F)F)[C@@H]1c2ccccc2C(=O)N(Cc2ccccc2C(F)(F)F)[C@H]1c1ccc(CO)cc1`, the z-score in [1] is 0.142 (inactive); in [3], 1.45 (inactive); in [4], 0.478 (inactive); in [5] it was 0.239 (inactive); in assay [6], 0.109 (inactive); in [7] it was -0.537. Further, the results for the z-score in [8], in assay [9] and in assay [10] were 0.536 (inactive), 0.0258 (inactive) and -0.284, respectively. Besides, the composite z-score in assay [2] was -0.0164.

Regarding `COc1cc2c(cc1OC)CN(C(=O)[C@@H]1[C@H]3C(=O)O[C@H](c4ccccc4)[C@H](c4ccccc4)N3[C@H](c3ccc(OCCO)cc3)[C@@]13C(=O)Nc1ccc(C#CC4(O)CCCCCC4)cc13)CC2`, the z-score in assay [1] was 3.13 (inactive); in assay [3], 4.33 (inactive); in [4], 1.05 (inactive); in [5] it was 0.785 (inactive); in assay [6], -1.27 (inactive); in assay [7], 2.48. Further, the results for the z-score in assay [8], in assay [9] and in assay [10] were 0.737 (inactive), 0.802 (inactive) and 1.82, respectively. For the same compound, the composite z-score in assay [2] stood at 0.246.

As for `N#Cc1ccc(C(O)C2C=CC3C(=O)N(c4ccccc4)C(=O)C3N2Nc2ccccc2)cc1` (stereo not given), the z-score is 0.128 (inactive) in [1]; 5.39 (inactive) in assay [3]; -0.173 (inactive) in assay [4]; 1.18 (inactive) in assay [5]; -0.889 (inactive) in [6]; 1.64 in [7]. Also, the z-score is -2.73 (inactive) in assay [8], -4.19 (inactive) in assay [9] and -3.02 in assay [10]. Moreover, the composite z-score in [2] was 0.135.

As for `NC(=O)NCC#Cc1ccc2c(c1)[C@]1(C(=O)N2)[C@H](C(=O)NC[C@H](O)c2ccccc2)[C@H]2C(=O)O[C@H](c3ccccc3)[C@H](c3ccccc3)N2[C@@H]1c1ccc(OCCO)cc1`, the z-score was 0.851 (inactive) in [1]; 4.47 (inactive) in assay [3]; 1.72 (inactive) in assay [4]; 1.55 (inactive) in assay [5]; 0.49 (inactive) in assay [6]; 0.0785 in assay [7]. Further, the z-score in assay [8] is 1.59 (inactive); in assay [9], 0.849 (inactive); in assay [10], 0.737. In assay [2], this compound yielded a composite z-score of 0.157.

Regarding `CC(C)(C)N1CC=CC23O[C@@H]4C=CCCOC(=O)C4[C@H]2C(=O)N(CCO)[C@@H]3C1=O` (stereo not given in full), the z-score in assay [1] is 0.209 (inactive); in [3], 0.901 (inactive); in assay [4], 0.884 (inactive); in assay [5], 1.28 (inactive); in assay [6], 0.6 (inactive); in [7], 0.461. In addition, the z-score in [8] was 1.31 (inactive); in assay [9], 0.696 (inactive); in assay [10] it was 1.23. Further, the composite z-score in [2] is -0.0823.

Regarding `C=C(/C(=C/C[C@H](OC(C)=O)c1ccccc1OCCO)c1cc(C(=O)OC)ccc1OC)C(C)C`, the z-score was 0.483 (inactive) in assay [1]; 5.75 (inactive) in assay [3]; 0.195 (inactive) in assay [4]; 1.85 (inactive) in assay [5]; -1.19 (inactive) in [6]; 1.09 in assay [7]. The z-score is 0.137 (inactive) in [8], 0.264 (inactive) in [9] and -2.12 in [10]. In assay [2], this compound displayed a composite z-score of -0.157.

These data come from PubChem BioAssay.
